# Data as given in ChEMBL document CHEMBL1961873, “Compounds: GSK PKIS; Assays: Nanosyn kinase panel” (2012).
# What was measured:
# [1] = molecular target: Sphingosine kinase 1 (Homo sapiens) (UniProt Q9NYA1); conditions: at 1 µM;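 further: mean SPHK1 inhibition value reported from the GSK PKIS kinase panel screen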
# [2] = molecular target: T1, Sphingosine kinase 2 (Homo sapiens) (UniProt Q9NRA0); conditions: at 0.1 µM
# T1 sequence (whole entry): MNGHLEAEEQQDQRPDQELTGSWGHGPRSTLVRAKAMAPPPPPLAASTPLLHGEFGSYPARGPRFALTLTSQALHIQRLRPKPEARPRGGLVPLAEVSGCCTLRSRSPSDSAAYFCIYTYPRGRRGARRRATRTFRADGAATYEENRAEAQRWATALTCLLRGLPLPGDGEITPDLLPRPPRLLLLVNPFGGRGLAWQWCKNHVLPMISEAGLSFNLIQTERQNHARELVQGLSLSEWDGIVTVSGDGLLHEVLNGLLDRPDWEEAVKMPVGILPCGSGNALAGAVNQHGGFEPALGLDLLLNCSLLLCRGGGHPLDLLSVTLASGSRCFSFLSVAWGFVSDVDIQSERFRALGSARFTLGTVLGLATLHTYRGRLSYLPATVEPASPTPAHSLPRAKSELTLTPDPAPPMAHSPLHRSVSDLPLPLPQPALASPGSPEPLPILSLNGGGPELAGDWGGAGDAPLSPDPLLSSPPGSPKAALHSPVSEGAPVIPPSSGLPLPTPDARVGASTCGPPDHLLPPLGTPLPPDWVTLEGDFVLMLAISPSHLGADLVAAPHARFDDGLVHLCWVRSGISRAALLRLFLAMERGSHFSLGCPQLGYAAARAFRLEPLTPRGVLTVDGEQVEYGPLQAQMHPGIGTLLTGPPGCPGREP
# [3] = molecular target: T1, Sphingosine kinase 2 (Homo sapiens); conditions: at 1 µM
# [4] = molecular target: Casein kinase II subunit alpha (Homo sapiens) (UniProt P68400); conditions: at 0.1 µM
# Casein kinase II subunit alpha (Homo sapiens), sequence (P68400 whole entry, looked up): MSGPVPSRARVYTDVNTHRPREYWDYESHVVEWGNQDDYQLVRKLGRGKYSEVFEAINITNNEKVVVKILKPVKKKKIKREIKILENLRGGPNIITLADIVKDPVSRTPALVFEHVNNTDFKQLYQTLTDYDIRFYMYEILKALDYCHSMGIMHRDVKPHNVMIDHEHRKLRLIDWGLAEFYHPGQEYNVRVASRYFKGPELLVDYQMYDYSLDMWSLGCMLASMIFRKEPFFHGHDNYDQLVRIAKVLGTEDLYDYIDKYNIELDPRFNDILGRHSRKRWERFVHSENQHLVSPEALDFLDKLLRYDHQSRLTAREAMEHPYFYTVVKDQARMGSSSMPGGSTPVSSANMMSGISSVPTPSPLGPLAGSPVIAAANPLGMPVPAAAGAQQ
# [5] = molecular target: Casein kinase II subunit alpha (Homo sapiens) (UniProt P68400); conditions: at 1 µM
# [6] = molecular target: T2, Inhibitor of nuclear factor kappa-B kinase subunit alpha (Homo sapiens) (UniProt O15111); conditions: at 0.1 µM
# T2 sequence (whole entry): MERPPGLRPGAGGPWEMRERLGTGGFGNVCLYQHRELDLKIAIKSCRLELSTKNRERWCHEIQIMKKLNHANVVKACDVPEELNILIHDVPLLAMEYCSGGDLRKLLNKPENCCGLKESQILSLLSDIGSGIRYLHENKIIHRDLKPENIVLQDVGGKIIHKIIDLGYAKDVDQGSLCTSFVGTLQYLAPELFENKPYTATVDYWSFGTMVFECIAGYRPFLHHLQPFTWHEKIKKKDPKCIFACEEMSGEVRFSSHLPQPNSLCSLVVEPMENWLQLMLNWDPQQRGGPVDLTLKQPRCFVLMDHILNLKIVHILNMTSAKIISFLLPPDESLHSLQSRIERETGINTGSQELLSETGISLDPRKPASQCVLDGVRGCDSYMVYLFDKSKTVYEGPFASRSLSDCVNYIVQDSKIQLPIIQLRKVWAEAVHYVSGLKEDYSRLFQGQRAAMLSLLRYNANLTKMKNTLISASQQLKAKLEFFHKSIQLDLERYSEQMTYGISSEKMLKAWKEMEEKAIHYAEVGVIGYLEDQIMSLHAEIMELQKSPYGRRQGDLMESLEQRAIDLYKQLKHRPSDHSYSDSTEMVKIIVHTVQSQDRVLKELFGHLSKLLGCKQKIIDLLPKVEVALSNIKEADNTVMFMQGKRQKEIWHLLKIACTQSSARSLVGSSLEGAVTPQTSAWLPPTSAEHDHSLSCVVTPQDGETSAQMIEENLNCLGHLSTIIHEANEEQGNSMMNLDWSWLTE
# [7] = molecular target: T2, Inhibitor of nuclear factor kappa-B kinase subunit alpha (Homo sapiens); conditions: at 1 µM
# [8] = molecular target: T3, Inhibitor of nuclear factor kappa-B kinase subunit beta (Homo sapiens) (UniProt O14920); conditions: at 0.1 µM
# T3 sequence (whole entry): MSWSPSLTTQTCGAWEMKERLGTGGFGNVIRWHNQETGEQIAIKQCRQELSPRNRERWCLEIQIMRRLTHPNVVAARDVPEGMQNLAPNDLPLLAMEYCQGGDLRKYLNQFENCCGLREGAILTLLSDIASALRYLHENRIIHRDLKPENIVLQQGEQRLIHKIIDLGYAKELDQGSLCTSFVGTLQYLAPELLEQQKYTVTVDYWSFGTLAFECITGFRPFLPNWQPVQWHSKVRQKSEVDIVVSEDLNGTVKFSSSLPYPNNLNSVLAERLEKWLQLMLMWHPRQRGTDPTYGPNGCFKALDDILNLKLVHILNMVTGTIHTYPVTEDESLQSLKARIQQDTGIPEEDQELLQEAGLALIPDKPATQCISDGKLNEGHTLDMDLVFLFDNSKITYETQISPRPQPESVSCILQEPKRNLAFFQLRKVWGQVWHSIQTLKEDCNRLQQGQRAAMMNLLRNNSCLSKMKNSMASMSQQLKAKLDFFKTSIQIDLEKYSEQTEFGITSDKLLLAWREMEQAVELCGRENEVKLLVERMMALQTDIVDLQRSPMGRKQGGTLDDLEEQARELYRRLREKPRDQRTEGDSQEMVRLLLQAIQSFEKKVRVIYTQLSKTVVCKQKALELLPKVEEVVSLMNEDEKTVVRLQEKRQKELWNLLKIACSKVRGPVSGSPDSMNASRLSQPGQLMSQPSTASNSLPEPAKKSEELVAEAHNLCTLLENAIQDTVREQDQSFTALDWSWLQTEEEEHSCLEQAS
# [9] = molecular target: T3, Inhibitor of nuclear factor kappa-B kinase subunit beta (Homo sapiens); conditions: at 1 µM
# [10] = molecular target: T4, Inhibitor of nuclear factor kappa-B kinase subunit epsilon (Homo sapiens) (UniProt Q14164); conditions: at 0.1 µM
# T4 sequence (whole entry): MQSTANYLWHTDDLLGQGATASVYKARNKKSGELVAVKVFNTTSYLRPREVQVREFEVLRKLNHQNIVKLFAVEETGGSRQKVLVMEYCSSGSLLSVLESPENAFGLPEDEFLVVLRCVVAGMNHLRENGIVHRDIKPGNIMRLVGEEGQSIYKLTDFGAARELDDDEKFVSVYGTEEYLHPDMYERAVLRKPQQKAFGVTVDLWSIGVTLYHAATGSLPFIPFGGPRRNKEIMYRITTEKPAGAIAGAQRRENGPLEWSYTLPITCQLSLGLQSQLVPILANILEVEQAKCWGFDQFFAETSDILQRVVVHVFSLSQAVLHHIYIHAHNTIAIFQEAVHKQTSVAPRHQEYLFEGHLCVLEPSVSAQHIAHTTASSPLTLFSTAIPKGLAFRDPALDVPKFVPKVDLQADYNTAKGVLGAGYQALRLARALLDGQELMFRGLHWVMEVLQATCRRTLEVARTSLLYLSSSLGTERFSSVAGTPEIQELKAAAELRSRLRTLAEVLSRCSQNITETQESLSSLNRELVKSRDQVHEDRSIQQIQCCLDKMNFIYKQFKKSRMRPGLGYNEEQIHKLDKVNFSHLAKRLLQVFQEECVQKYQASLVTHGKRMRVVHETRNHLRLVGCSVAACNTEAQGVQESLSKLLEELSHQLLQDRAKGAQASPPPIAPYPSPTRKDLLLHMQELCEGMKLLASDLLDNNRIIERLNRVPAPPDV
# [11] = molecular target: T4, Inhibitor of nuclear factor kappa-B kinase subunit epsilon (Homo sapiens); conditions: at 1 µM
# [12] = molecular target: T5, Serine/threonine-protein kinase Nek1 (Homo sapiens) (UniProt Q96PY6); conditions: at 0.1 µM
# T5 sequence (whole entry): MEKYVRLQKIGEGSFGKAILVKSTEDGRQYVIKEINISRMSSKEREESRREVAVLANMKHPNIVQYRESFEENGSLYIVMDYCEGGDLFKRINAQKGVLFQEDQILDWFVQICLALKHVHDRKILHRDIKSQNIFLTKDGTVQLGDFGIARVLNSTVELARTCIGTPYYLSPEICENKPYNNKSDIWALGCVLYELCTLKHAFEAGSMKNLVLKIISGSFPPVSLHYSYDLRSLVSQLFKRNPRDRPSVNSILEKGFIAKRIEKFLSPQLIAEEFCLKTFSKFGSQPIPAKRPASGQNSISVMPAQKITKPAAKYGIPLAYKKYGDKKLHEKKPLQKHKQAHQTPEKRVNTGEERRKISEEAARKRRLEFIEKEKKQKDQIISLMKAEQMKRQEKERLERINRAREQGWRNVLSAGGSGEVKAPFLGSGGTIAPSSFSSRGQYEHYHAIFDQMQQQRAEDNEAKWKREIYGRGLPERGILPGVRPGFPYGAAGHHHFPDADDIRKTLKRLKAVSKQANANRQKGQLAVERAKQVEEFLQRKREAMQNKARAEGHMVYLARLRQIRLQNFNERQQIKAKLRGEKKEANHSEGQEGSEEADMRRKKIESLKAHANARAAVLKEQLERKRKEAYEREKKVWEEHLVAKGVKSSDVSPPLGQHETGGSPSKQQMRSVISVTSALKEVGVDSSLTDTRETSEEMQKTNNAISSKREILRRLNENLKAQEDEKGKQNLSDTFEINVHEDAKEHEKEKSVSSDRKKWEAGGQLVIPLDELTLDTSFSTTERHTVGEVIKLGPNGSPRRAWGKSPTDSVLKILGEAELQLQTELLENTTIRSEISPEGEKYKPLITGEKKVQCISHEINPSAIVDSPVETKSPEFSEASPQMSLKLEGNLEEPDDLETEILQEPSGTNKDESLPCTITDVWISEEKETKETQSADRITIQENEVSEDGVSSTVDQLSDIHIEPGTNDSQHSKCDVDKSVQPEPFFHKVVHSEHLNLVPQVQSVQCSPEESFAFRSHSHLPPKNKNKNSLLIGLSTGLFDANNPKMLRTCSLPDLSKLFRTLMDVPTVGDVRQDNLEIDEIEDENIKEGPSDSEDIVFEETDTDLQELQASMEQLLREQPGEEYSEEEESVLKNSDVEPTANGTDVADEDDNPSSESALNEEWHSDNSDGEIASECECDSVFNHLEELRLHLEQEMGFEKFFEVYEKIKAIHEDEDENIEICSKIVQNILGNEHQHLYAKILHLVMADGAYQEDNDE
# [13] = molecular target: T5, Serine/threonine-protein kinase Nek1 (Homo sapiens); conditions: at 1 µM
# [14] = molecular target: T6, Serine/threonine-protein kinase Nek2 (Homo sapiens) (UniProt P51955); conditions: at 0.1 µM
# T6 sequence (whole entry): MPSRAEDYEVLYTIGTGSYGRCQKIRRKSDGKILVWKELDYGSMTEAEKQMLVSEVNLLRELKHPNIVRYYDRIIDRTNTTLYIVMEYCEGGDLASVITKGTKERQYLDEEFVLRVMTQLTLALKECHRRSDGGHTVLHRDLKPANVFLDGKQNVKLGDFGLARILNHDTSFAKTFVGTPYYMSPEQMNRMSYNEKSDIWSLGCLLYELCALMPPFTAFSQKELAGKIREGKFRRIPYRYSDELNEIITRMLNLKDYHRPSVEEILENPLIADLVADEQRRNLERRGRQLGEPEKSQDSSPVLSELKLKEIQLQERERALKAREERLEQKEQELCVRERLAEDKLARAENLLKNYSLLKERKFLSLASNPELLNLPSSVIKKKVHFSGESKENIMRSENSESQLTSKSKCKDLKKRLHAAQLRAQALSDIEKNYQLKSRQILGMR
# [15] = molecular target: T6, Serine/threonine-protein kinase Nek2 (Homo sapiens); conditions: at 1 µM
# [16] = molecular target: Serine/threonine-protein kinase Nek6 (Homo sapiens) (UniProt Q9HC98); conditions: at 0.1 µM
# Serine/threonine-protein kinase Nek6 (Homo sapiens), sequence (Q9HC98 whole entry): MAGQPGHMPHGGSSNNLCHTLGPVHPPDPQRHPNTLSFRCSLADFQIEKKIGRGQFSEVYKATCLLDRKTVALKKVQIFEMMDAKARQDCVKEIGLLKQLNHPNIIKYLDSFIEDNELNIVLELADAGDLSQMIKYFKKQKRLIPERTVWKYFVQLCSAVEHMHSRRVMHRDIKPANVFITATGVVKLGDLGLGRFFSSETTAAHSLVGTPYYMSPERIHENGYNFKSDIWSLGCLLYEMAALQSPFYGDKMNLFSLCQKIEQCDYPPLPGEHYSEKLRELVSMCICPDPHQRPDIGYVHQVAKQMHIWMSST
# [17] = molecular target: Serine/threonine-protein kinase Nek6 (Homo sapiens) (UniProt Q9HC98); conditions: at 1 µM
# [18] = molecular target: Serine/threonine-protein kinase Nek7 (Homo sapiens) (UniProt Q8TDX7); conditions: at 0.1 µM
# Serine/threonine-protein kinase Nek7 (Homo sapiens), sequence (Q8TDX7 whole entry, looked up): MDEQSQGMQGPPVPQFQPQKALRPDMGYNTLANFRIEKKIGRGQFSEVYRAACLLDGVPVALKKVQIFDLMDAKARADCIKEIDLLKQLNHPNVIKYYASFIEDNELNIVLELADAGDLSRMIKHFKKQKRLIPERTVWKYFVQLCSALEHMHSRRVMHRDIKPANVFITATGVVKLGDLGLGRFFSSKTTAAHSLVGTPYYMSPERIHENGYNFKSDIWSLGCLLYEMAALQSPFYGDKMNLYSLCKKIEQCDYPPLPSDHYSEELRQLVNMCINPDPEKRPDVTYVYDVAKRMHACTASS
# [19] = molecular target: Serine/threonine-protein kinase Nek7 (Homo sapiens) (UniProt Q8TDX7); conditions: at 1 µM
# [20] = molecular target: T7, Serine/threonine-protein kinase Nek9 (Homo sapiens) (UniProt Q8TD19); conditions: at 0.1 µM;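 further: reported value is the mean percent inhibition of NEK9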
# T7 sequence (whole entry): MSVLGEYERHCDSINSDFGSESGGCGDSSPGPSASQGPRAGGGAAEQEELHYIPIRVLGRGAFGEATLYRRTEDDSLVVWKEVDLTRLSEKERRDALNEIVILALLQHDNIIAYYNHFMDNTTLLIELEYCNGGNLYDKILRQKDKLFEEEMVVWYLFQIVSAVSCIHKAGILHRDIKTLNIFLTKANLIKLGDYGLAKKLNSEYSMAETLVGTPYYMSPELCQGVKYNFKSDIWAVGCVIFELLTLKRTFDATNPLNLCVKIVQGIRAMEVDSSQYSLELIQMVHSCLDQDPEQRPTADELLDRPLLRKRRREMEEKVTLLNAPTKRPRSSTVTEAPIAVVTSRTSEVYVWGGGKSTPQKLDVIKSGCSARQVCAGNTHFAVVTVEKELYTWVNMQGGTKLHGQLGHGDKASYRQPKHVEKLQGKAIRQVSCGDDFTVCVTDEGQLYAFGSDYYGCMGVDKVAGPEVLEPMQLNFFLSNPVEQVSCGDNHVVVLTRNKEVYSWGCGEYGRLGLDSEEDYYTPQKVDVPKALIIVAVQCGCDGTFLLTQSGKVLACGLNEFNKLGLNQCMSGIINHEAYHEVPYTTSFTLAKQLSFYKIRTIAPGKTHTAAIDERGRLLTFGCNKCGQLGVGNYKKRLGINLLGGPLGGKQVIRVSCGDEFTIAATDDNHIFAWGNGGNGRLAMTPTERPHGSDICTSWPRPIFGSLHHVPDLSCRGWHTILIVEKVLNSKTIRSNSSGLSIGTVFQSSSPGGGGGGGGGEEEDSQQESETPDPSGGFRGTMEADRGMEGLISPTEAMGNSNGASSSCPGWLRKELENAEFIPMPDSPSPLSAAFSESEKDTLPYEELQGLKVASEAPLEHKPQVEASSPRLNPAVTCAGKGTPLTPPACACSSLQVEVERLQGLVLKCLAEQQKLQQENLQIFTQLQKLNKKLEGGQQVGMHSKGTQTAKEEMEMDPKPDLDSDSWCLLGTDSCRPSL
# Sphingosine kinase 1 (Homo sapiens), sequence (Q9NYA1 whole entry): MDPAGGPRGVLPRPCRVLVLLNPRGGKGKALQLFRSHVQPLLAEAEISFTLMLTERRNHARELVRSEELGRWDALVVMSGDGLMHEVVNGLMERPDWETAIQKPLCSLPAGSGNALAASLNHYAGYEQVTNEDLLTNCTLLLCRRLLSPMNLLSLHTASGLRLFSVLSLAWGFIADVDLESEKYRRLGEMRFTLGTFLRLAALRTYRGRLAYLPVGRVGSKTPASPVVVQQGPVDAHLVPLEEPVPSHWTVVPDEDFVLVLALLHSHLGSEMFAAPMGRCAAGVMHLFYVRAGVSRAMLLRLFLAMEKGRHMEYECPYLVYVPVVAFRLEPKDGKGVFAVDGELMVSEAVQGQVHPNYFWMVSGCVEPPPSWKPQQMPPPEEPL
structure (smiles),measurement,setting,value
CCn1c(-c2nonc2N)nc2c(C#CC(C)(C)O)nc(CN3CCCC3)cc21,inhibition,[1],0.08%
same,inhibition,[2],2.01%
same,inhibition,[3],1.13%
same,inhibition,[4],-0.41%
same,inhibition,[5],0.78%
same,inhibition,[6],-1.06%
same,inhibition,[7],0.78%
same,inhibition,[8],-1.14%
same,inhibition,[9],-3.01%
same,inhibition,[10],5.75%
same,inhibition,[11],30%
same,inhibition,[12],0.5%
same,inhibition,[13],2.97%
same,inhibition,[14],-0.01%
same,inhibition,[15],1.09%
same,inhibition,[16],1.01%
same,inhibition,[17],-0.68%
same,inhibition,[18],2.37%
same,inhibition,[19],0.41%
same,inhibition,[20],-0.93%
